The record followed here is PubChem BioAssay AID720536 (National Center for Advancing Translational Sciences (NCATS), 2013).

Out of some 1,600 compounds screened, about 650 (41%) were called active. About 39% were inconclusive and are not listed. The set was probably picked from earlier hits. Shown is part of a subset that was picked to be rich in actives. Values without a mark were called inactive. The call rests on the fitted dose curve; in most records, active means well fitted inhibition curve with a large enough effect; inconclusive means small, poorly fitted or top-dose-only effect; inactive means no such curve, though single readings can be large or run the other way.
Potency means the concentration at half of the fitted maximal effect.

The assay in a line: qHTS for Inhibitors of TGF-b: CCL64 Cells Orthogonal Assay for Cherry Picks. Further: nearly all actives have a fitted effect of over 65% in size. The settings on record: CCL64 CAGA-GFP reporter, TGF-b stimulated, GFP fluorescence, 18 h; series mostly up to 46.1 µM; activity, negative = inhibition: at the top concentration. An excerpt:
TGF-b is a main component in the TGF-b signaling pathway which plays diverse roles in cellular and development pathways. TGF-b is the mediated by the transcription factors Smads. Although the Smad-dependent pathway is the primary canonical TGF-b signaling node, TGF-b1 can also activate alternative signaling pathways, including those involving MAPK (ERK, JNK and p38). This interaction may mediate or enhance Smad-dependent responses, or can exert Smad-independent effects. The complexity of this signaling cascade allows the TGF-b superfamily to perform unique, overlapping or redundant functions. We believe that targeting the TGF-beta pathway at the Smad-transcription factor level may eliminate the consequences of disrupting the entire pathway and offer specificity without affecting other signaling pathways. Smad3 is the primary transducer of TGF-b's signals and Smad3 regulates many functions attributed to TGF-b signaling. We hypothesize that Smad3 inhibitors will selectively eliminate Smad3-specific TGF-beta signals without undesired off-target effects. We aim to identify Smad3-small molecule antagonists using a quantitative high throughput screening (qHTS) approach. A high-throughput assay was developed to screen the NIH Molecular Libraries Small Molecule Repository (MLSMR). This is a cell based assay, where TGF-b is tagged with GFP. This orthogonal assay was run using CCL64 cells (as opposed to HepG2); activity was desired in this assay as this indicated the hits identified from the screen are not a cell-based artifact. MH087449NIH Chemical Genomics Center [NCGC] NIH Molecular Libraries Probe Centers Network [MLPCN] MLPCN Grant: MH087449 Assay Submitter (PI): Sushil Rane, National Institute of Diabetes and Kidney Diseases
Suspensions of trypsinized CCL64 CAGA-GFP cells were dispensed into white, tissue culture-treated, solid 1536-well plates at 5uL/well (1000 cells/well final concentration) in DMEM medium supplemented with 1% FBS. Plates were incubated at 37 degrees C for 2 hours, after which 23 nL of compounds or DMSO were delivered to each well using a pin tool. One uL of recombinant TGF-beta in DMEM (1% FBS) was then dispensed (500 pg/mL final concentration), and plates were incubated at 37 degrees C for 18 hours. The plates were measured on an Acumen eX3 Explorer plate reader for GFP fluorescence (ex488/em500-530). GFP values were calculated by determining the mean GFP fluorescence of individual cells, and compiling these values for each well to determine a total well GFP signal. The %Activity was determined from the corrected fluorescence values. A titration of the known TGF-B inhibitor SB431542 was included to monitor plate performance, while unstimulated […] (-TGF-B) control wells were used to normalize %Activity of identified inhibitors; unstimulated wells corresponded to 100%Activity (full inhibition), while stimulated cell controls (+DMSO) were used to normalize 0%Activity (no inhibition). Concentration-response curves were fitted to the signals arising from the resulting fluorescence. The concentration-effect curves were then classified based on curve quality (r2), response magnitude and degree of measured activity, and compounds were subsequently categorized based on their curve class.
A general note: qHTS replaces the single test concentration by a dilution series.
In the case of `CN(C)CCNC(=O)c1ccc(Cl)c2cc3ccccc3nc12`, the Potency was 4.61 µM (active).

On to `Cc1ccc(-c2nc3ccc(Br)cn3c2Cc2ccccc2C(F)(F)F)cc1`, for which the “activity, negative = inhibition” value was 2.1%.

As to `CN(C)c1nc(N)nc(CSc2nnnn2-c2cccc3ccccc23)n1`, the “activity, negative = inhibition” value is 7.15%.

Turning to `Cc1cccc2sc(N(CCCN(C)C)C(=O)CCS(=O)(=O)c3ccccc3)nc12`, the Potency was 3.26 µM (active).

For `COc1ccc(-c2onc(C)c2-c2ccc3c(c2)OCCO3)c(O)c1`, the Potency was 14.6 µM (active).

With `COc1cccc2sc(N(CCCN(C)C)C(=O)CCS(=O)(=O)c3ccccc3)nc12`, the Potency was 2.91 µM (active).

As to `COc1cc(NC(=O)c2ccccc2NS(=O)(=O)c2ccc(Cl)s2)cc(OC)c1`, the Potency was 4.61 µM (active).

`Cc1cccc(CS(=O)(=O)c2ncc(Cl)c(C(=O)Nc3ccc(F)cc3)n2)c1`: the Potency is 4.61 µM (active).

In the case of `CCCc1cc(-c2n[nH]c(=S)n2CC)c2ccccc2n1`, the “activity, negative = inhibition” value is -6.24%.

Take `CCCOc1ccccc1C1CC(=O)Nc2cc3c(cc21)OCO3` (centres undefined): the Potency is 13 µM (active).

On to `COc1ccc2nc(N3CCN(C(=O)c4ccc([N+](=O)[O-])o4)CC3)sc2c1`, for which the “activity, negative = inhibition” value was -29.7%.

`COc1ccc(-c2csc(NC3OC(=O)c4ccccc43)n2)cc1` (centres undefined): the Potency was 11.6 µM (active).

For the molecule `O=C(CCC(=O)N1CCN(S(=O)(=O)c2ccc(Cl)cc2)CC1)NCc1cccc(C(F)(F)F)c1`, the “activity, negative = inhibition” value is -42.6%.

Take `O=C(NC1=CC(=O)c2ccccc2C1=O)c1ccccc1`: the Potency is 3.66 µM (active).

Regarding `COc1cc(/C=C2\Oc3ccc(C#Cc4ccc(O)cc4)cc3C2=O)cc(OC)c1`, the Potency was 5.17 µM (active).

Regarding `CC(=NNC(=S)N1CCCCCC1)c1ccccn1`, the Potency was 4.11 µM (active).

On to `O=C(/C(=C/c1cccc(Cl)c1)c1nc2ccccc2[nH]1)c1ccccc1`, for which the Potency is 4.61 µM (active).

As to `COC(=O)COc1cccc2c(=O)n(CC(=O)NCc3ccccc3)ccc12`, the “activity, negative = inhibition” value is -25.2%.

Regarding `O=C(Nc1ccc(C2CC2(Cl)Cl)cc1)c1cccc([N+](=O)[O-])c1` (centres undefined), the Potency was 14.6 µM (active).

As to `O=[N+]([O-])c1ccccc1S(=O)(=O)Nc1cccc2cccnc12`, the Potency is 8.2 µM (active).

In the case of `COc1cc(NC(=O)c2[nH]cnc2C(N)=O)cc(C(=O)Nc2cccc(C(F)(F)F)c2)c1`, the Potency was 9.2 µM (active).

With `CC1CCc2c(nc3ncnn3c2Nc2ccc(OC(F)(F)F)cc2)C1` (centres undefined), the “activity, negative = inhibition” value was 22.3%.

For `COc1ccc(CNC(=O)C[C@H]2C[C@H](C(=O)N3CCOCC3)[C@@]3(CCC4CCCC4)c4[nH]c5ccc(Cl)cc5c4CCN3C2=O)cc1OC`, the Potency is 5.17 µM (active).

Take `Cc1ccc(C)c(S(=O)(=O)N2CCN(CC(=O)Nc3ccc([N+](=O)[O-])cc3)CC2)c1`: the “activity, negative = inhibition” value is -18.2%.

On to `COc1cc(NC(=O)COC(=O)c2ccc([N+](=O)[O-])s2)cc(OC)c1OC`, for which the “activity, negative = inhibition” value was -10.9%.

With `COc1c(C(C)C)oc2cc3oc(=O)ccc3cc12`, the “activity, negative = inhibition” value is 2.12%.

For the molecule `Fc1cc(F)c2nc(Nc3nc4c(F)cccc4s3)sc2c1`, the “activity, negative = inhibition” value was -1.33%.

Take `CCOC(=O)C1=C(N)N(c2ccc(C)cc2)C2=C(C(=O)CCC2)C1c1cccs1` (centres undefined): the Potency is 23.1 µM (active).

`CC(=O)c1ccc(-c2cnc3c(NC=O)cc(-c4cccc(NS(C)(=O)=O)c4)cn23)cc1`: the Potency was 5.17 µM (active).

As to `COc1ccc(CC(=O)Nc2ccccc2NC(=O)c2ccco2)cc1OC`, the “activity, negative = inhibition” value is -5.76%.

As for `O=C(Nc1ccc(Br)cn1)c1ccc([N+](=O)[O-])o1`, the Potency is 13 µM (active).

Take `CCCOc1ccc(F)cc1-c1cc(C(=O)Nc2ccc(F)c(Cl)c2)[nH]n1`: the Potency is 25.9 µM (active).

Turning to `Clc1ccc2c(c1)C1=C(C(c3ccncc3)O2)C(c2ccc(Br)cc2)n2ncnc2N1` (centres undefined), the Potency was 10.3 µM (active).

With `Cc1ccc(S(=O)(=O)Nc2ccc3c(c2)C(=O)N([C@H](C)CO)C[C@@H](C)[C@@H](CN(C)C(=O)Nc2cccc4ccccc24)O3)cc1`, the “activity, negative = inhibition” value is 9.21%.

In the case of `Cc1cccc(NC(=O)c2nc(S(=O)(=O)Cc3ccccc3)ncc2Cl)c1`, the Potency is 2.59 µM (active).

`Cc1cc(C)cc(N(CC(=O)N2CC=C(c3ccccc3)CC2)S(=O)(=O)c2c(C)noc2C)c1`: the Potency was 10.3 µM (active).

`OCC1OC(n2cnc3c(N4CCCC4)ncnc32)C(O)C1O` (centres undefined): the “activity, negative = inhibition” value was 1.41%.

For the molecule `Cn1c(=O)n(C)c2cc(S(=O)(=O)N3CCCc4ccccc43)ccc21`, the “activity, negative = inhibition” value is 1.1%.

Turning to `Cc1nc(/N=C(\N)NC(=O)NC2CCCCC2)nc2ccccc12`, the Potency was 20.6 µM (active).

For `Cc1ccc(CN2CC(N3CCC(Cc4ccccc4)CC3)CS2(=O)=O)cc1` (centres undefined), the “activity, negative = inhibition” value was -13.3%.

As to `COc1cccc(CNc2nc(NCc3ccccc3OC)nc3ccsc23)c1`, the Potency was 18.4 µM (active).

For the molecule `OCCCNc1nccc(-c2cc(Nc3cccc(Cl)c3)ncn2)n1`, the Potency is 1.3 µM (active).

For the molecule `c1ccc2cc3c(NCCN4CCOCC4)ccnc3cc2c1`, the Potency was 13 µM (active).

As to `Clc1ccc(Nc2nc(-c3cccs3)cs2)nc1`, the Potency was 29.1 µM (active).
